Hits are enriched below; roughly 3.6% of the tested compounds scored in any of these assays.
NRP1-CendR mod: modulators of CendR peptide binding to human neuropilin-1; AID 602438; FAM-RPARPAR peptide binding to NRP-1, fluorescence polarization; inhibition, % at 25 µM; O14786; actives 0.85% (n = 360,000);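 active = inhibition or corrected inhibition above about 18%, plus a signal ratio from 0.5 to 1.5, limit read from the data, passing the limit was not always enough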
CRFBP-R2 block: blocks CRF-induced signaling of the CRF-BP/CRF-R2 complex. HEK293 CRF-R2/CRF-BP, CRF-induced calcium fluorescence. inhibition, % at 11.8 µM. actives 0.59% (n = 350,000);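 active = inhibition of the ligand-induced calcium signal above about 50% at the single tested concentration, limit read from the data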
NadD block: inhibitors of Staphylococcus aureus NadD. actives 0.78% (n = 360,000). inhibition, % at 20 µM. AID 602399. purified NadD enzyme, colorimetric absorbance read-out; in the data active = inhibition above about 26%
FAS TE block: inhibitors of human fatty acid synthase thioesterase domain; inhibition, % at 15 µM; P49327; recombinant FAS-TE, OMFH fluorogenic substrate, fluorescence endpoint; actives 0.67% (n = 360,000);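 active = compounds whose normalised, plate-corrected inhibition of enzyme fluorescence in the single-dose primary screen is 50% or more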;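 note: 0% = DMSO with enzyme and 100% = substrate without enzyme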
Myeloid diff 2: promotes myeloid progenitor differentiation; ER-HoxA9 myeloid progenitors, lysozyme-GFP differentiation, flow cytometry; calls only at 10 µM; actives 1% (n = 360,000); AID 624256;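 active = normalized GFP-positive differentiation at or above the plate's own cutoff, the solvent-only control mean plus 3 SD; inconclusive = no clear call, values can overlap the other calls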;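 note: cells exposed to compound for four days before flow analysis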
* marks the source's active call; other numbers are inactive results; i = inactive; ? = inconclusive; . = no result shown; + = active, no number.

SMILES	NRP1-CendR mod	CRFBP-R2 block	NadD block	FAS TE block	Myeloid diff 2
CN(c1ccc(OCC(=O)OCC(=O)Nc2ccccc2)cc1)S(=O)(=O)c1ccc(F)cc1	6	3	-10	15	i
CNC(=O)Nc1ccccc1C(=O)NCc1ccccc1	27*	-1	-1	-1	i
CC(Sc1nnc(NC2CC2)s1)C(=O)Nc1ccc(N2CCOCC2)cc1 (stereo not drawn)	8	7	-3	-6	i
O=C(C[C@@H]1C/C=C\CCCC(=O)OC[C@@H]2CCCN2C1=O)N[C@H](CO)Cc1ccccc1	10	-4	-3	-11	i
CC(NC(=O)CCN1C(=O)c2ccccc2C1=O)c1ccc2c(c1)CCCC2 (stereo not drawn)	3	-14	0	-1	i
CNc1nc2cc([N+](=O)[O-])c([N+](=O)[O-])cc2nc1NC	-1	66*	1	-2	?
Cc1[nH]c(=O)[nH]c(=O)c1S(=O)(=O)Nc1ccc(F)c([N+](=O)[O-])c1	5	3	-1	-2	i
CCOC(=O)[C@@H](NC(=O)/C=C/[C@H]1O[C@@H](n2cc(C)c(=O)[nH]c2=O)C[C@@H]1O)C(C)C	-1	.	-1	-8	i
COC(=O)c1c(NC(=O)c2ccccc2)sc(C(N)=O)c1C	-13	-18	0	-4	i
N/C(=N/OC(=O)c1ccccc1Cl)c1ncc([N+](=O)[O-])s1	4	-1	0	-7	+
O=[N+]([O-])c1ccc(O)c(/C=N\N=C2c3ccccc3-c3ccccc32)c1	1	74*	9	7	i
O=C(CCCCN1CCCCC1)c1ccc2c(c1)Cc1ccccc1-2	0	-14	-5	1	i
Cn1c(=O)c2[nH]c(CCCc3ccc([N+](=O)[O-])cc3)nc2n(C)c1=O	30*	-3	0	-6	i
Cn1nc([N+](=O)[O-])c(C(C#N)c2nc3ccccc3n2C)c(Cl)c1=O (stereo not drawn)	28*	18	15	13	i
CC(C)NC(=O)c1c(CSc2ccccc2)noc1C(=O)NCc1ccccc1	32*	5	-6	18	i
CCOc1ccccc1-c1cncc(NC)n1	23	.	5	-4	i
COc1ccc(-c2csc(NCCc3nc4cc(C(=O)NCCCO)ccc4n3Cc3ccc(C)cc3)n2)cc1	27*	6	-4	-5	i
O=C(O)c1cccc2c1C(=O)c1ccc(-c3ccc(OC(F)(F)F)cc3)cc1S2(=O)=O	3	0	4	1	i
Cc1ccc(C(=O)N(C)Cc2ccc(N3CCOCC3)cc2)cc1S(=O)(=O)NCc1ccccc1	11	4	-3	-3	i
Cc1ccc(/C=C2\CCC3=C2OC(N)=C(C#N)C3c2ccc(C)cc2)cc1 (stereo not drawn)	125	-297	46*	-72	i
CCc1ccc2c(c1)/C(=N/OC)C(=O)N2	-15	-5	1	-6	i
O=c1c2ccc([N+](=O)[O-])cc2ncn1CCOc1ccccc1	-39	4	-11	22	+
Cc1ccccc1OCCNC(=O)c1ccccc1Sc1ccccc1C#N	18	-14	-8	2	i
CCS(=O)(=O)Nc1ccc(C2=NN(S(C)(=O)=O)C(c3cccs3)C2)cc1 (stereo not drawn)	0	-3	-4	-5	i
CCN1C(=O)/C(=C/C=C2\C=CN(CC)c3ccccc32)SC1=S	-1	53*	15	0	i
SMILES	NRP1-CendR mod	CRFBP-R2 block	NadD block	FAS TE block	Myeloid diff 2
CN(C)C(=C(C#N)C#N)N1CCN(c2ccc(Cl)c(Cl)c2)CC1	3	-31	-5	29	i
COc1cc([N+](=O)[O-])ccc1NC(=O)CCCOc1cccc(C)c1	20*	-2	-11	31	i
CCOC(=O)Cc1c(C)nc2cc(C)nn2c1C	5	-4	-4	-5	i
COC(=O)[C@H](CC(C)C)NS(=O)(=O)c1ccccc1	23*	4	1	-10	i
O=C(NC(=O)c1ccccc1O)c1ccc(C(F)(F)F)cc1	4	52*	3	-1	i
CC(=O)Nc1ccc(S(=O)(=O)NN=Cc2ccc(Cl)c(Cl)c2)cc1	10	-12	-1	-2	i
N#Cc1c(C(F)(F)F)cc(Cc2ccccc2)nc1SCC(=O)NCC(=O)O	16	-8	-2	-1	i
COc1cc(N2C(=O)C=CC2=O)ccc1N1C(=O)C=CC1=O	15	63*	-1	-2	i
O=C(CNC(=S)NC(=O)c1ccc(Br)o1)c1ccccc1	4	-28	-2	-4	+
CC1(C)Cc2c(sc3c2c(=O)n(Cc2ccccc2)c2nncn32)CO1	-7	6	-2	-6	i
COC(=O)N=Nc1c(O)[nH]c2ccc(Br)cc12	-7	1	-9	-5	i
CC1=C(C(=O)OC(C)(C)C)C(c2cccc3ccccc23)NC(=O)N1 (stereo not drawn)	12	65*	-6	9	i
Cc1ccccc1-n1ncc2c1CC(C)(C)CC2NC(=O)c1ccncc1 (stereo not drawn)	44*	-23	-3	-2	i
COc1ccc(Cl)cc1S(=O)(=O)N(C)CC(=O)NCc1ccc2c(c1)OCO2	12	4	-5	0	i
COC(=O)c1ccc(N2C(c3cc(OC)cc(OC)c3)=Cc3ccc(-c4ccc(C(N)=O)cc4)cc3C2CC(=O)C2CC2)cc1 (stereo not drawn)	-5	.	24	17	i
CS(=O)(=O)c1ccc(NC(=O)c2cccc(-n3cnnn3)c2)cc1	14	19	8	1	i
COc1ccc(C2NC(=O)c3ccccc3O2)cc1 (stereo not drawn)	23*	-16	-10	-9	i
O=C(CN1CCCC1)Nc1c(Cl)cccc1Cl	-6	1	-10	-10	i
CCOC(=O)c1c(CSC(=N)N)n(-c2ccccc2)c2cc(Br)c(OC(C)=O)cc12	3	-43	-7	-128	i
CCOC(=O)c1c(/N=C/c2cc(C)ccc2O)sc2c1CCN(C)C2	-18	-23	-7	-6	i
Cc1nnc2n(Cc3ccccc3)c(=O)c3c4c(sc3n12)COC(C)(C)C4	8	87*	6	24	i
COc1ccc(C(=O)Nc2ccccc2C(=O)N/N=C/c2ccccn2)cc1OC	-11	1	-21	12	+
O=C(Nc1ccc(Br)cc1)c1cc([N+](=O)[O-])cc([N+](=O)[O-])c1	-5	10	-3	55*	i

From PubChem
